Assay results from paper PMC4336329 (PLoS ONE, 2015).
In all, about 310,000 compounds went through this assay and about 14,000 (4.5%) showed an effect of 50% or more. The effect is printed as a negative number. This excerpt belongs to a sample that is enriched for strong results.

What follows are molecules tested against human ether-à-go-go-related gene (hERG) potassium channel (human, UniProt Q12809) (assay: primary screen, population patch clamp on CHO cells stably expressing hERG; higher = less effect of the substance).
human ether-à-go-go-related gene (hERG) potassium channel, sequence (Q12809 whole entry, looked up): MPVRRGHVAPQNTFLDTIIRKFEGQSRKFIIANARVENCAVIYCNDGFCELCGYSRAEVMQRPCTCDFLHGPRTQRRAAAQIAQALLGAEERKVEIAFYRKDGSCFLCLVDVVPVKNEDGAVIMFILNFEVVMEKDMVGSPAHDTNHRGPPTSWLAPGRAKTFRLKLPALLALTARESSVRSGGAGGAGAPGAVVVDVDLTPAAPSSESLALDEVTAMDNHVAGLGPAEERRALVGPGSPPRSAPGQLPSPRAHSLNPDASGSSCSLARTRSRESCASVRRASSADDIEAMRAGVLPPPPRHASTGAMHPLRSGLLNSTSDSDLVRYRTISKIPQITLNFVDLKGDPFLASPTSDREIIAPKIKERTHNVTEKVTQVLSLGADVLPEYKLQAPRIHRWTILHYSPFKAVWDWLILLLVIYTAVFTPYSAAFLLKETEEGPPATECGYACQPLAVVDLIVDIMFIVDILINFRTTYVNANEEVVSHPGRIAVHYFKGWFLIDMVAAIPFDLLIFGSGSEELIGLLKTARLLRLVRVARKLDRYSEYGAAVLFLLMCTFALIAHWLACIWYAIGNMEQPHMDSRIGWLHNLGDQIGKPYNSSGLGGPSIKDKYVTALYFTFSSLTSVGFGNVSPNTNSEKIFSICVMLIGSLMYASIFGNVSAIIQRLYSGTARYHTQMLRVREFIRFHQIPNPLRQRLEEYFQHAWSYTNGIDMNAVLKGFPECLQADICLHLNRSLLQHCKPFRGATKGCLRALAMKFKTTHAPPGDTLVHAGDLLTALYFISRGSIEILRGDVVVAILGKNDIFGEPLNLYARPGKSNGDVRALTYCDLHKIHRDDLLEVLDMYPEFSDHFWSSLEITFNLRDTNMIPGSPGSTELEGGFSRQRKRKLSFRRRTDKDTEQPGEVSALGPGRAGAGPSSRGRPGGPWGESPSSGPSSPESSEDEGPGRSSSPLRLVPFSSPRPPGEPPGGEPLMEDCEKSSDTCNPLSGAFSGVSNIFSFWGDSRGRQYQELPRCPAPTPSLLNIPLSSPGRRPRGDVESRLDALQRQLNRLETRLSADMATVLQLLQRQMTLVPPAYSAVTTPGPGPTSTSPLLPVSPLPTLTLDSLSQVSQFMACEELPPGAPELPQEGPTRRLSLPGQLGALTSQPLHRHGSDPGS
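Note: peak tail current of the secondary pulse compared with the same well before compound.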

| SMILES | hERG current change (%, negative = inhibition) at 10uM [%] |
| --- | --- |
| Cc1nc(Nc2ccc3c(c2)OCCO3)c2c(C)c(C)sc2n1 | -18.5 |
| Cc1cccc(N2CCN(CC(=O)Nc3ccccc3[N+](=O)[O-])CC2)c1C | -0.256 |
| Cc1ccccc1OCCCCn1c(CO)nc2ccccc21 | -45.1 |
| C=CCn1c(SCC(=O)Nc2cc(C)ccc2C)nnc1-c1cnccn1 | -14.4 |
| CCN(Cc1ccccc1)C(=O)CN1C(=O)COc2ccc(S(=O)(=O)NC3CCCC3)cc21 | -54.2 |
| COc1ccc(-n2c(NCCN(C)C)nc3sc4c(c3c2=O)CCCCC4)cc1 | -72.7 |
| Cc1cc2c(cc1C)-c1nnnn1C(C)(C)C2 | 15.2 |
| C=CCNC(=O)CC(=O)N/N=C/c1ccc(F)cc1 | -3.54 |
| CCc1c(C)sc(NC(=O)c2cc(-c3cc(OC)ccc3OC)on2)c1C#N | 3.3 |
| CC(=O)Nc1ccc(NC(=O)CSc2ccc(-c3cccs3)nn2)cc1 | 11.4 |
| CCCC(=O)N1CCC(CCC(=O)NC2CC2)CC1 | 7.63 |
| CCOC(=O)C1(Cc2ccccc2)CCN(Cc2cnn(-c3ccccc3)c2)CC1 | -81.4 |
| COc1cccc(N2C(=O)CN(Cc3ccc(OC)c(OC)c3)C2=S)c1 | 17 |
| Cc1cccc(-c2nc(CS(=O)CC(=O)N3CC(C)CC(C)C3)c(C)o2)c1 (stereo not drawn) | -25.3 |
| CC(=Nc1ccc2c(c1)CCC2)c1c(O)n(C)c(=O)n(C)c1=O | -3.93 |
| CS(=O)(=O)c1cccc(C(=O)Nc2ccc(-c3nc4ccccc4[nH]3)cc2)c1 | 11.5 |
| COc1cc(-c2[nH]ncc2CN2CCSCC2)cc(OC)c1OC | -9.26 |
| Clc1ccc(Oc2ncnc3oc(-c4ccccc4)cc23)cc1 | 4.39 |
| N#Cc1cc(Nc2c(N)nc[nH]c2=O)c([N+](=O)[O-])cc1C#N | 8.95 |
| Cl.Clc1ccc(CN2C3=NCCN3c3ccccc32)cc1 | -69.5 |
| COc1ccc(/C=N/N2CCN(c3ccncc3S(=O)(=O)N3CCCCC3)CC2)cc1 | 10.3 |

| SMILES | hERG current change (%, negative = inhibition) at 10uM [%] |
| --- | --- |
| O=C(Nc1nccs1)c1ccccn1 | -3.04 |
| CCN1CCN(C(=O)CN(c2ccc(F)cc2)S(=O)(=O)c2ccc(OC)c(OC)c2)CC1 | -66.8 |
| S=C(Nc1ccccc1)Nc1nc2ccccc2n1CCOc1ccc(Br)cc1 | 11.6 |
| O=C(O)C(=O)O.O=C(c1ccco1)N1CCN(S(=O)(=O)c2ccc([N+](=O)[O-])cc2)CC1 | -39.8 |
| CC(C)c1ccc(/C=C(\c2nc3ccccc3[nH]2)S(=O)(=O)c2ccccc2)cc1 | 8.64 |
| CC1(C)NC(=O)N(CC(=O)N2CCN(c3ccc([N+](=O)[O-])cc3)CC2)C1=O | -66.1 |
| Cc1ccc(C)c(CN2C(=O)CSc3ccc(C(=O)NCCN4CCOCC4)cc32)c1 | 14.6 |
| Cn1cc(Br)c(C(=O)Nc2sc3c(c2C(N)=O)CCC3)n1 | 18.4 |
| O=[N+]([O-])c1ccc(N2CCN(S(=O)(=O)c3ccc(Cl)cc3)CC2)cc1NCc1cccnc1 | 2.59 |
| COc1ccc(-c2cn(CCN)c(-c3ccncc3)n2)cc1 | 5.87 |
| O=C1NC(=O)N(c2ccccc2F)C(=O)/C1=C/c1ccc(Sc2nc3ccccc3[nH]2)o1 | -4.03 |
| O=C(N/N=C/c1cccc(Br)c1)c1ccc(Cn2cc(Br)cn2)o1 | -40.9 |
| Cc1ccc2nc(C)c3c(c2c1)N(c1ccc(F)cc1)CC3 | -92.2 |
| Cc1cccc(OCC(=O)N(Cc2ccc(C)o2)C2CCS(=O)(=O)C2)c1 (stereo not drawn) | -42.6 |
| CCOc1ccc(CN2CCN(Cc3[nH]c4ccc(OC)cc4c3C)CC2CCO)cc1 (stereo not drawn) | -77.9 |
| N#CC1(NC(=O)COC(=O)c2cc(=O)[nH]c3ccccc23)CCCCC1 | 14 |
| COc1cccc(CN2CCC(n3nccc3NC(=O)CCOc3ccccc3)CC2)c1 | -62 |
| COC(=O)c1c(NC(=O)CC2SCC(C(=O)OC)NC2=O)sc2c1CCCC2 (stereo not drawn) | -5 |
| COc1ccc(-n2c(-c3ccccc3Br)nc3ccccc3c2=O)cc1 | -20.9 |
| C/C(=N\OC(=O)c1c(-c2ccccc2Cl)noc1C)c1ccncc1 | -58.6 |
| CCc1ccccc1NC(=O)CCS(=O)(=O)c1ccc(OC)cc1 | 7.48 |

| SMILES | hERG current change (%, negative = inhibition) at 10uM [%] |
| --- | --- |
| O=C(c1cccc(S(=O)(=O)N2CCCCC2)c1)N1CCN(c2ccccc2)CC1 | -73.1 |
| CCCNC(=O)Nc1ccccc1C(=O)Nc1ccc(OC)cc1 | 2.77 |
| NS(=O)(=O)c1ccc(NC(=O)c2cc(-c3cc(Cl)ccc3O)n[nH]2)cc1 | 15.7 |
| O=[N+]([O-])c1ccc(/C=N/Nc2nc(-c3ccccc3)c3cc(Br)ccc3n2)o1 | -4.84 |
| Cc1csc(NC(=O)CSc2nnc(C)n2Cc2ccco2)n1 | -1.85 |
| COc1ccc(S(=O)(=O)N2CCN(CCc3ccccc3)CC2)c(OC)c1 | -25.6 |
| CCOc1ccccc1N1CCN(C(=O)c2cc3cc(OC)ccc3[nH]2)CC1 | -3.66 |
| CC(=O)N(C)c1ccc(NS(=O)(=O)Cc2ccccc2)cc1 | -8.12 |
| CC(C(=O)NC1C(=O)N2C(C(=O)O)=C(CSc3nnnn3C)CSC12)n1cc(Br)cn1 (stereo not drawn) | 25.1 |
| Nc1c(C(=O)NC2CCCC2)c2nc3ccccc3nc2n1N | 25.1 |
| C/C(=N/NS(=O)(=O)c1ccc(C(C)(C)C)cc1)c1ccc2c(c1)OCO2 | -3.17 |
| COc1ccccc1NC(=O)c1ccc(Br)c(S(=O)(=O)N2CCCC2)c1 | -2.36 |
| Cc1cccc([C@@H]2C[C@H]3CN(Cc4cccc(Cl)c4)C(=O)[C@]34CCCN24)n1 | -55 |
| O=C(CNC(=O)c1ccco1)N/N=C/c1ccc(O)c([N+](=O)[O-])c1 | 29.1 |
| O=C(CCNC(=O)c1ccc([N+](=O)[O-])cc1)NCCc1ccc(Cl)cc1 | -40.4 |
| CC(C)CN(CC(C)C)CC(O)CN(c1ccccc1)S(=O)(=O)c1ccccc1[N+](=O)[O-] (stereo not drawn) | -51.5 |
| COCCNS(=O)(=O)c1cc(-c2nn(C)c(=O)c3ccccc23)ccc1C | -28.9 |
| COC(=O)C1=C(C)N(CCCC(=O)O)C(=O)NC1c1cccc2ccccc12 (stereo not drawn) | 5.92 |
| O=C(c1cccc(S(=O)(=O)N2CCCC2)c1)N1CCN(c2ccccc2)CC1 | -13 |
| COC(C(=O)Nc1ccc(F)c(F)c1)c1ccccc1 (stereo not drawn) | -13.7 |
| CCOC(=O)[C@H]1CCC[C@@H](NS(=O)(=O)c2ccc(NC(C)=O)cc2)C1 | 14.1 |

| SMILES | hERG current change (%, negative = inhibition) at 10uM [%] |
| --- | --- |
| OC1(c2ccc(Cl)cc2)CCN(Cc2c[nH]c3ccccc23)CC1 | -63.7 |
| COc1cccc(NC(=O)N2CCC(C(N)=O)(N3CCCCC3)CC2)c1 | 6.17 |
| CC1CCN(C(=O)CNC(=O)CNC(=O)Cc2ccccc2)CC1 | 4.9 |
| OC(CSc1c(Cl)cccc1Cl)CN1CCN(c2ccc(F)cc2)CC1 (stereo not drawn) | -40.3 |
| COc1cc(C(CCN2CCCC2)c2c(OC)cc(OC)c3c(-c4ccccc4)cc(=O)oc23)cc(OC)c1OC (stereo not drawn) | -70.8 |
| Cc1cc(C(=O)NCCCN2CCN(C3CCCCC3)CC2)n(-c2ccccc2)n1 | 2.76 |
| COc1ccccc1N1CCN(C2CCC(C)CC2)CC1 (stereo not drawn) | 4.87 |
| CCC(=O)N1CC(=O)Nc2ccc(Br)cc2C1c1ccccc1 (stereo not drawn) | -11.6 |
| CCc1ccc(CN(C)C(=O)c2cc(S(=O)(=O)N3CCOCC3)ccc2N2CCCC2)cc1 | -50.1 |
| O=C(CN1CCN(Cc2ccccc2)CC1)NC(=O)NC1CCCCC1 | -46.3 |
| c1ccc2c(c1)Cc1ccccc1O2 | 14.7 |
| COC(=O)c1cc(C(=O)OC)n(Cc2ccc(F)cc2)n1 | -12.9 |
| c1ccc(Cn2c(CN3CCCC3)nc3ccccc32)cc1 | -64.6 |
| CC(=O)CCC(=O)N1CCCC(N2CCN(c3cccc(Cl)c3)CC2)C1 (stereo not drawn) | -2.63 |
| COc1cccc(OC)c1C(=O)OCC(=O)NCC(C)C | 24.7 |
| COc1ccc(-c2c/c(=N\c3nc(-c4ccccc4)c(C)s3)c3ccccc3o2)cc1O | 4.17 |
| O=C(c1cccc2ccccc12)N1CCN=C1SCc1ccc([N+](=O)[O-])cc1 | -10.7 |
| O=C(c1cccn2c(=O)c3cc(Cl)ccc3nc12)N1CCN(Cc2ccc3c(c2)OCO3)CC1 | -75.2 |
| N#CCc1ccc(NC(=O)CSc2nnc(C3CC3)n2C2CC2)cc1 | 9.18 |
| CN(C)CCCCCCCCCCC(=O)/C=N/O.Cl | -9.03 |
| O=C(CN1CCOCC1)N/N=C/C=C/c1ccccc1 | -26.3 |
